# GRK2 aptamer HTS = blocks RNA aptamer binding to human GRK2 | P25098 | bead flow cytometry, FAM-aptamer displacement from GRK2 | inhibition of aptamer binding, % at 10 µM | 0.59% of 330,000 active | AID 488847;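 active = inhibition of aptamer binding above 40%, roughly 3 SD of noise, on plates passing a quality check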;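 also: median bead fluorescence of bound FAM aptamer so fluorescent compounds give negative values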
# PERK inh = inhibitors of human PERK kinase | Q9NZJ5 | CHO PERK-DD fusion, SEAP luminescence translation reporter | inhibition, % at 5.6 µM | 0.17% of 220,000 active | AID 1416;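 active = inhibition above the mean inhibition of all tested compounds plus 3 SD, set separately per screening campaign, cut at about 2.9% in these data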;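 also: PERK kinase domain activated by AP20187 dimerizer at 100 nM; 0% = DMSO with dimerizer and 100% = rapamycin at 8.4 µM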
# eIF4H inh = inhibitors of RNA binding by human eIF4H; eIF4H fluorescence polarization binding assay; inhibition, % at 35 µM; 0.94% of 290,000 active; AID 2012;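 also: calls also rest on retests at 20 µM and on dose response follow-up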
# MLLE-PAM2 inh = inhibitors of microRNA-mediated deadenylation, human PABP1 MLLE binding. P11940. GST-MLLE / FITC-PAM2 fluorescence polarization. inhibition, % at 20 µM. 0.36% of 360,000 active. AID 588489; in the data active = inhibition above about 35%, passing the limit was not always enough;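 also: plate controls were DMSO wells with GST-MLLE for no effect and wells lacking GST-MLLE protein for full effect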
# Target sequence (P11940 whole entry, looked up): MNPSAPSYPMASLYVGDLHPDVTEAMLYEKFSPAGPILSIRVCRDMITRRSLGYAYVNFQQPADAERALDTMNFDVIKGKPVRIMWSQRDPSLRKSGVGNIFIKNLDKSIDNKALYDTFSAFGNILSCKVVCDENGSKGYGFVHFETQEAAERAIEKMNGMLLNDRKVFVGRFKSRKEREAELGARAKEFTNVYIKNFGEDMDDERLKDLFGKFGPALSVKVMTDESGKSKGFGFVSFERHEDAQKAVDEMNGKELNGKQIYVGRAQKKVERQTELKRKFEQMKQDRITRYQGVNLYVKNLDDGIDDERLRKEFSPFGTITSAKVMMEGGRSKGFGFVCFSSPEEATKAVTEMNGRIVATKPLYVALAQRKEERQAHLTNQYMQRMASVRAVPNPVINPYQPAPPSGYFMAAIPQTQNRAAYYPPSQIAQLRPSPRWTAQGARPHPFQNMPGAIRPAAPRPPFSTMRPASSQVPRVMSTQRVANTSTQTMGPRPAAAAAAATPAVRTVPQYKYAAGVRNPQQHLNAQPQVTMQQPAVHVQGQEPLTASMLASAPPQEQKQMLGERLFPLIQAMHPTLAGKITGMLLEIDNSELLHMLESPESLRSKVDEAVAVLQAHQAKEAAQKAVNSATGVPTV
# PABP FP inh = blocks human PABP binding to poly(A) RNA; P11940; fluorescence polarization; inhibition, % at 35 µM; 1% of 290,000 active; AID 2014;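 also: calls also rest on retests at 20 µM and on dose response follow-up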
# GRK2 CP1 = confirmation of human GRK2 inhibitors displacing RNA aptamer; shares compounds with GRK2 aptamer HTS; bead-bound GRK2, FAM-aptamer displacement, flow cytometry; aptamer displacement, % at 10 µM; 4% of 2,000 active; AID 504451;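 active = aptamer displacement above 40%, near three times the noise of non-fluorescent compounds, on plates passing quality checks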;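 also: negative values mostly reflect intrinsic compound fluorescence rather than true enhancement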
# Aptamer quench = counter-screen for GRK2 aptamer inhibitors: fluorescent aptamer quenchers | fluorescence change (kMESF span), kMESF (no concentration beside the values) | AID 504521 | Fluorescent RNA aptamer beads, quenching, flow cytometry; hits give high values | shares compounds with GRK2 aptamer HTS | 110 tested, under 10 active;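 active = compounds whose bead fluorescence drops by more than 37 kMESF across the dose range, marking them as dye quenchers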
# Aptamer quench SP = aptamer fluorescence quenching in GRK2 counter-screen; shares compounds with GRK2 aptamer HTS; Carboxyfluorescein RNA aptamer on beads, flow cytometry quenching; hits give low values; fluorescence response (% of DMSO), % at 10 µM; 2,000 tested, under 10 active; AID 504580;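 active = compounds that quench the bead-bound fluorescent RNA probe, cutting fluorescence to under half of the solvent control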;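 also: counterscreen run without GRK2 so only probe quenching by compound is measured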
# GRK2 confirm 2 = confirmation of human GRK2 inhibitors binding RNA aptamer site | 360 tested, under 10 active | inhibition of aptamer binding, % at 10 µM | AID 504782 | shares compounds with GRK2 aptamer HTS | bead-bound GRK2, FAM-aptamer displacement, flow cytometry;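 active = inhibition of aptamer binding above 40%, about triple the noise seen with nonglowing compounds, on plates passing quality control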;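 also: negative values mostly come from compounds that fluoresce themselves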
# FAM quench SP = quenches fluorescent RNA aptamer, GRK2 hit artifact | shares compounds with GRK2 aptamer HTS | carboxyfluorescein RNA aptamer beads, flow cytometry quenching; hits give low values | fluorescence response vs DMSO, % at 10 µM | 360 tested, under 10 active;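 active = response vs DMSO under 50%, meaning signal dropped by over half, treated as fluorescence quencher; inconclusive = no clear call, values can overlap the other calls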;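 also: labelled aptamer on streptavidin beads without GRK2 as a quench counter-screen; 100% = bead fluorescence of DMSO wells and lower means quenching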
# FAM quench DR = quenches fluorescent RNA aptamer, GRK2 hit artifact; shares compounds with GRK2 aptamer HTS; Bead-bound FAM RNA aptamer fluorescence quenching, flow cytometry; hits give low values; fluorescence ratio to DMSO, % at 11.1 µM; 35 tested, under 10 active; AID 588496;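 active = compounds that dim the fluorescent label, raw bead signal shifting by over 33 units between lowest and highest dose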
# Numbers without * were called inactive; ? = inconclusive; / = no result given. The list is not random: actives were taken first. Their share in the collection is about 1.9%. Unless noted, no rule for the calls is given here.
SMILES,GRK2 aptamer HTS,PERK inh,eIF4H inh,MLLE-PAM2 inh,PABP FP inh,GRK2 CP1,Aptamer quench SP,others
COc1ccc(Cl)cc1C(=O)NNC(=S)NC(=O)c1cc(-c2ccccc2)nc2ccccc12,43*,0,12,34,11,-2,109,
CCC(=O)Nc1cccc(-c2cc3ccccc3oc2=O)c1,96*,-1,0,-4,4,0,97,
CCCCNC(=O)C1(C)CCCCN1C(=O)c1ccc(C#N)cc1 (stereo not drawn),/,/,/,0,/,/,/,
C=CCSc1nnc(NC(=O)CCNC(=O)c2ccccc2Cl)s1,/,/,/,-16,/,/,/,
Cc1ccc(C(=O)O)cc1-c1ccc(/C=C2\SC(=O)N(CC(=O)Nc3ccccc3)C2=O)o1,7,0,49,-21,43,/,/,
CCNc1ccc(S(=O)(=O)N(C)C)cc1[N+](=O)[O-],66*,1,2,-141,30,-3,97,
CN(C)CCCN(C(=O)CCSc1ccccc1)c1nc2cc3c(cc2s1)OCO3,68*,1,-13,27,-6,-10,101,
CC(=O)c1ccc(OC2(C)CCN(Cc3csc4ccccc34)C2)cc1 (stereo not drawn),/,/,/,-1,/,/,/,
O=C(Cc1ccccc1)N1CCN=C1SCc1ccc([N+](=O)[O-])cc1,0,0,-9,35,-4,/,/,
O=C(Nc1ccccc1C(=O)N1CCOCC1)c1ccc(Br)cc1,100*,/,-4,1,5,/,/,GRK2 confirm 2=-14;FAM quench SP=98
O=C(CSc1cn(CCNC(=O)c2cccs2)c2ccccc12)NC1CCCC1,0,-1,-5,-1,-4,/,/,GRK2 confirm 2=0;FAM quench SP=106
Cc1nc(N2CCc3ccccc3C2)[nH]c(=O)c1Cc1ccccc1,2,2,4,-6,3,/,/,
CC1(O)C(c2ccccc2)=Nc2ccccc21 (stereo not drawn),/,/,/,-8,/,/,/,
CC(=O)c1cccc(NC(=O)c2cnn(-c3ccccc3)c2C)c1,0,/,-8,-4,-12,6,97,
O=C(N/N=C/c1ccco1)c1cc(-c2ccccc2)n[nH]1,0,0,81,-10,-8,/,/,
O=C(c1ccc2nc(-c3ccco3)c(-c3ccco3)nc2c1)N1CCN(c2ncccn2)CC1,45*,0,85*,24,67*,3,94,
Cc1nc2ccsc2c(=O)n1-c1ccc(Cl)cc1,0,0,-15,11,-3,/,/,
CC(=O)N(CCc1ccccc1C)Cc1cc2cc(C)ccc2[nH]c1=O,2,/,4,-7,1,/,/,
CC(C)c1nnc(NC(=O)C2CCCN(C(=O)Nc3ccc(F)cc3)C2)s1 (stereo not drawn),0,/,1,-4,0,2,98,
O=C(O)CC(C(=O)O)N1C(=O)/C(=C/c2ccc(-c3nc4ccccc4s3)o2)SC1=S (stereo not drawn),44*,0,127*,11,118,8,181,
CCn1c(SCC(=O)N(C)CC(=O)Nc2cccc(OC)c2)nnc1-c1ccco1,0,/,/,7,/,/,/,
O=C(Nc1ccc2oc(-c3cccnc3)nc2c1)c1ccc2c(c1)OCCO2,60*,0,-20,-67,-60,7,96,
Cc1ccc(N(CC(N)=O)C2SC(=O)N(C)C2=O)cc1 (stereo not drawn),1,0,-4,30,-6,/,/,
NC(=O)C(=O)N/N=C/c1cccc(C(F)(F)F)c1,61*,1,-13,2,-4,0,101,
O=C(CSc1n[nH]c(-c2ccc(Br)cc2)n1)N1CCOCC1,20,/,/,-25,/,-2,101,
SMILES,GRK2 aptamer HTS,PERK inh,eIF4H inh,MLLE-PAM2 inh,PABP FP inh,GRK2 CP1,Aptamer quench SP,others
CC(=O)Nc1ccc(S(=O)(=O)Nc2cccc(-n3c(C)nc4ccccc4c3=O)c2)cc1,0,/,/,3,/,/,/,
COc1cccc(CN(C)C(=O)c2csc3c2CCCC3)c1OC,10,-1,-9,2,-9,/,/,
OCc1ccccc1CNCc1ccccc1,1,0,-2,3,10,/,/,
Oc1nc(Nc2ccccc2)sc1/C=C1\C=Nc2ccccc21,45*,-1,-2,-27,-4,-1,98,
CCCCC(=O)Nc1ccc(C(=O)NNC(=O)c2ccco2)cc1,65*,1,3,3,-15,0,93,
C=CCN=C1S/C(=C\N(C)C)C(=O)N1S(=O)(=O)c1ccc(C)cc1,0,/,/,-3,/,/,/,
COc1cc(C(=O)OCC(=O)NCCN2C(=O)CSC2=O)ccc1OCc1c(C)noc1C,1,0,-3,16,-2,/,/,
CCOCCc1nnc(NC(=O)CCS(=O)(=O)c2ccccc2)s1,5,/,1,7,3,6,97,
CC1(C)Cc2c(sc3ncnc(NNC(=S)NCc4ccccc4)c23)CO1,91*,0,5,10,-11,1,87,
CC(=O)NCCC(=O)Nc1nc2c(ccc3ccccc32)s1,4,/,-15,-4,-3,/,/,GRK2 confirm 2=8;FAM quench SP=100
Cc1cc(=O)[nH]c(SCC(=O)NCc2ccco2)n1,54*,1,68,31,6,94*,99,Aptamer quench=2.1;FAM quench DR=100
O=C1c2cccc3c([N+](=O)[O-])ccc(c23)C(=O)N1CCc1ccccn1,0,1,33,11,13,/,/,
CCOC(=O)[C@@H](C)N(Cc1ccc(OC)cc1)S(=O)(=O)N(Cc1ccccc1)[C@H](C(=O)OC)C(C)C,0,/,/,-5,/,/,/,
CSCCC(NC(=O)c1ccccc1)C(=O)Nc1ccc(NC(C)=O)cc1 (stereo not drawn),0,0,-1,/,-7,/,/,
CN1CCN(CCc2nc3cc(NC(=O)COc4ccccc4)ccc3n2C)CC1,0,0,-3,5,-5,/,/,
COCCNC(=O)C/C(C)=N/NC(=O)C(=O)NC1CCCCC1,57*,0,1,-9,-1,86*,101,Aptamer quench=-9.6
COc1cccc(NC(=S)N(CCCN2CCN(C)CC2)Cc2ccco2)c1,1,1,-4,-23,-4,/,/,
Cc1c(C(=O)OCc2ccc(F)cc2)sc2nc3n(c(=O)c12)CCC3,0,/,/,-1,/,/,/,
CCOc1ccc(CCNC(=O)CCS(=O)(=O)c2ccc(Br)cc2)cc1OCC,8,/,2,8,10,-1,96,Aptamer quench=-0.5;FAM quench DR=99
Cc1nn(-c2nc3ccccc3n2Cc2ccccc2)c2c1C(=O)CC(C)(C)C2,0,-1,-9,-2,-5,/,/,
COCCN(CCOC)Cc1cc(=O)oc2cc(C)ccc12,/,/,/,1,/,/,/,
